HepG2 tox-1 = HepG2 cytotoxicity, counter-screen for TGF-b inhibitors; HepG2 CAGA-GFP viability, ATP luminescence, 18 h; Potency, µM (highest dose often 46.1 µM), without a hit: at the highest dose activity change, negative = cytotoxicity, actives largely listed as cytotoxic; 0.76% of 410,000 active; AID 588856; further: potency means the concentration at half of the fitted maximal effect
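CellTiter-Glo luminescence gave cytotoxicity after 18 hours at 37 degrees C. The cells were HepG2 CAGA-GFP in 1% FBS DMEM, stimulated with 500 pg/mL TGF-beta after compound addition. %Activity was normalised to no-cell wells (complete cell-killing) and DMSO (no toxicity), and curves were fitted and classified.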
ATXN2 expr inh = ATXN2 expression inhibition | HEK-293 ATXN2-luciferase reporter, luminescence, 24 h | Potency, µM (top dose mostly 57 µM), without a hit: at the highest dose activity change, negative = inhibition, most hits filed as inhibitors | 0.72% of 360,000 active | AID 1745845; further: potency means the concentration at half of the fitted maximal effect; on the % scale 0 is the no-effect control and ±100 the full control effect; nearly all actives have a fitted effect of over 55% in size
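ATXN2-luciferase reporter cells (luciferase flanked by upstream and downstream ATXN2 gene portions) were treated 24 h at 37 °C with compounds at up to 57 uM. SteadyGlo luminescence gave expression; GF-AFC fluorescence gave viability.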
TGFb inhibitor = blocks TGF-b signaling. HepG2 CAGA-GFP TGF-b/SMAD3 reporter, GFP fluorescence, 18 h; TGF-beta stimulated, 500 pg/mL final. Potency, µM (highest dose often 46.1 µM), for the others: at the highest dose activity, negative = inhibition, actives largely listed as inhibitors. 1.2% of 410,000 active; further: potency means the concentration at half of the fitted maximal effect; on the % scale 0 is the no-effect control and ±100 the full control effect; nearly all actives have a fitted effect of over 65% in size
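HEPG2 CAGA-GFP, 1000 cells/well; 2 h settle, 37 C; cpd via pin tool; TGF-b 500 pg/mL final; 18 h, 37 C; GFP imaging ex488/em500-530; %Activity normalised to -TGF-b and +DMSO controls; CRC fit, curve class.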
CtBP-E1A blk = blocks the CtBP interaction with E1A | activity change, % (no concentration beside the values) | AID 651724 | 0.49% of 340,000 active | AlphaScreen GST-E1A/His-CtBP binding, 1536-well; active compounds read low; in the data active means activity change below about -65%; inconclusive means mostly about -30% to -63%; further: on the % scale 0 is the no-effect control and ±100 the full control effect
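AlphaScreen with 125 nM GST-E1A and 125 nM His-CtBP (5X stocks) in Tris pH 8.0, 300 mM NaCl, BSA, Tween 20, TCEP. Compounds preincubated 2 h at 37 deg C, then glutathione donor/nickel acceptor beads added for 1 h at 37 deg C in dark.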
Six1-Eya2 inh = blocks human Six1 binding to Eya2; Q15475+O00167; AlphaScreen GST-Six1/His-Eya2 binding, biochemical; active compounds read low; activity change, % (concentration not given with the values); 0.56% of 360,000 active; AID 651725; in the data active means activity change below about -65%; inconclusive means mostly about -30% to -63%; further: on the % scale 0 is the no-effect control and ±100 the full control effect
Target sequence (O00167 whole entry, looked up): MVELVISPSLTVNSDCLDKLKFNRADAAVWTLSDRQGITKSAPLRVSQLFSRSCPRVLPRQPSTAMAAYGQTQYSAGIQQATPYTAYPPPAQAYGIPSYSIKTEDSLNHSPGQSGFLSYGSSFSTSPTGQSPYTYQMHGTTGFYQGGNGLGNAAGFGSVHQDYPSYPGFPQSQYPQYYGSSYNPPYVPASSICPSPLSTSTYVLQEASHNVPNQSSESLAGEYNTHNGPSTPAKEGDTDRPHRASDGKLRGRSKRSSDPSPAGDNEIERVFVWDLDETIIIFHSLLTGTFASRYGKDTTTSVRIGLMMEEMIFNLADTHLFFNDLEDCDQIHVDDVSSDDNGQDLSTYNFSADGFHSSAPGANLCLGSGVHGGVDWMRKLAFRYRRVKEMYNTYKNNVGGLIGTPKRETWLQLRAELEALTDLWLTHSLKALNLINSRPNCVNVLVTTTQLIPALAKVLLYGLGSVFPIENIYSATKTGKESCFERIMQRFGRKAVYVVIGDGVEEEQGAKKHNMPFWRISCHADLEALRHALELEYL
Target sequence (Q15475 whole entry, looked up): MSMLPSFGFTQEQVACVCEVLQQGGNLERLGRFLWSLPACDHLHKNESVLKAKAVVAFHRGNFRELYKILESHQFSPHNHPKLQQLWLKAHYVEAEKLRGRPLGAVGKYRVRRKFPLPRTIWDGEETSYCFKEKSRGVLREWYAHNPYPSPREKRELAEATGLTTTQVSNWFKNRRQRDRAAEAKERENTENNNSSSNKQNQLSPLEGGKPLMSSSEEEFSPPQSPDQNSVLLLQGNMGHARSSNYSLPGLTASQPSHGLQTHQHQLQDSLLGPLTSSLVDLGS
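AlphaScreen with GST-Six1 and His-Eya2 (5X mix: 250 nM and 500 nM), glutathione donor and nickel acceptor beads; buffer 50 mM Tris pH 8.0, 300 mM NaCl, 1 mM TCEP; 1 h at 37 C in the dark.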
ATXN viability = cell viability loss in ATXN counter-screen; S2 cells (HEK-293 line with an ATXN2-luciferase reporter) viability, CellTiter-Fluor protease fluorescence, 24 h; Potency, µM (highest dose often 56.7 µM), hits mostly cytotoxic; AID 651635; 0.49% of 400,000 active; further: potency means the concentration at half of the fitted maximal effect; nearly all actives have a fitted effect of over 40% in size
TGFb confirm = confirmation of TGF-b signaling inhibitors in HepG2 reporter cells; shares compounds with TGFb inhibitor; Potency, µM (titrated, usually from 46.1 µM), without a hit: at the top dose activity, negative = inhibition, actives largely listed as inhibitors; HepG2 CAGA-GFP TGF-b reporter, GFP fluorescence, 18 h; cells stimulated with TGF-beta, 500 pg/mL; 63% of 1,600 active; further: potency means the concentration at half of the fitted maximal effect; on the % scale 0 is the no-effect control and ±100 the full control effect; nearly all actives have a fitted effect of over 65% in size
HepG2 tox-2 = HepG2 cytotoxicity, TGF-b inhibitor counterscreen; shares compounds with TGFb inhibitor; HepG2 CAGA-GFP viability, ATP luminescence, 18 h; cells stimulated with TGF-beta, 500 pg/mL; Potency, µM (doses to about 46.1 µM), for inactives: top-dose activity, negative = cytotoxicity, most hits filed as inhibitors; 27% of 1,600 active; AID 720535; further: potency means the concentration at half of the fitted maximal effect; on the % scale 0 is the no-effect control and ±100 the full control effect; nearly all actives have a fitted effect of over 70% in size
CCL64 TGFb inh = orthogonal confirmation of TGF-b inhibitors in CCL64 cells; CCL64 CAGA-GFP reporter, TGF-b stimulated, GFP fluorescence, 18 h; Potency, µM (doses to about 46.1 µM), without a hit: top-dose activity, negative = inhibition, hits mostly inhibitors; shares compounds with TGFb inhibitor; 41% of 1,600 active; further: potency means the concentration at half of the fitted maximal effect; nearly all actives have a fitted effect of over 65% in size
COP TGFb inh = validation of TGF-b inhibitors in HepG2 COP promoter reporter; 3% of 1,600 active; HepG2 COP-GFP TGF-b reporter, GFP fluorescence, 18 h; cells stimulated by added recombinant TGF-beta; Potency, µM (titrated, usually from 46.1 µM), for inactives: at the highest dose activity, negative = inhibition, hits mostly inhibitors; shares compounds with TGFb inhibitor; AID 720537; further: potency means the concentration at half of the fitted maximal effect; nearly all actives have a fitted effect of over 70% in size
Starred values were filed as active, the others as inactive. A selection: hits, their analogues and other compounds. The true share with any hit is near 2.8%. Unless noted, the call rests on the fitted dose curve; in most records, active means well fitted curve in the direction sought with a large enough effect; inconclusive means small, poorly fitted or top-dose-only effect, or another doubt; inactive means no such curve, though single readings can be large; an effect the other way counts as inactive or inconclusive.

`CCN1CCN(CCCNC(=O)c2ccc3c(c2)NC(=O)c2ccccc2S3)CC1` gave HepG2 tox-1 -14%, ATXN2 expr inh -5%, TGFb inhibitor -3%, CtBP-E1A blk 0, Six1-Eya2 inh 0 and ATXN viability inactive.
For Cc1csc2c(N3CCN(C(=O)c4ccc(C(C)(C)C)cc4)CC3)ncnc12 the results were HepG2 tox-1 -38%, TGFb inhibitor 11µM*, Six1-Eya2 inh 0, ATXN viability inactive, TGFb confirm 9.2µM*, HepG2 tox-2 -21%, CCL64 TGFb inh inconclusive and COP TGFb inh 11%.
`COCC1CCCN(Cc2ccc3c(c2)CN(C(=O)c2cccnc2OC)CCO3)C1` (stereo not drawn) gave ATXN viability inactive.
For COc1cccc(-c2cnc3c(NC=O)cc(-c4ccc(S(C)(=O)=O)cc4)cn23)c1 the results were HepG2 tox-1 -3%, ATXN2 expr inh -21%, TGFb inhibitor 1.8µM*, CtBP-E1A blk -2, Six1-Eya2 inh -3, ATXN viability inactive, TGFb confirm 4.6µM*, HepG2 tox-2 -30%, CCL64 TGFb inh 2.1µM* and COP TGFb inh 31%.
CCCCOCCCNC1=NCCCCC1 was read as HepG2 tox-1 0%, ATXN2 expr inh -5%, TGFb inhibitor -2%, CtBP-E1A blk 7, Six1-Eya2 inh -2 and ATXN viability inactive.
CC(C)(CO)NC(=O)c1cnn(-c2nccc(-c3ccc4c(c3)OCO4)n2)c1C1CC1 was read as ATXN viability inactive.
Screening Clc1cccc(-n2nnnc2NCc2ccccc2Oc2ccccn2)c1Cl returned ATXN2 expr inh -9%.
O=C(CCCN1C(=O)/C(=C\c2cccs2)SC1=S)NNC(=O)c1ccncc1 was read as HepG2 tox-1 -21%, ATXN2 expr inh -11%, TGFb inhibitor -2%, CtBP-E1A blk -26, Six1-Eya2 inh 1 and ATXN viability inconclusive.
Screening CC(=O)c1ccc(-c2cnc3c(NC=O)cc(-c4ccc(C(=O)N5CCOCC5)cc4)cn23)cc1 returned HepG2 tox-1 -5%, ATXN2 expr inh -26%, TGFb inhibitor inconclusive, CtBP-E1A blk -11, Six1-Eya2 inh 2, ATXN viability inactive, TGFb confirm inconclusive, HepG2 tox-2 inconclusive, CCL64 TGFb inh inconclusive and COP TGFb inh 57%.
Screening CN(C)C(=O)c1cccc(-c2cnc3c(NC=O)cc(-c4ccccc4Cl)cn23)c1 returned HepG2 tox-1 -17%, ATXN2 expr inh -24%, TGFb inhibitor 13µM*, CtBP-E1A blk inconclusive, Six1-Eya2 inh -27, ATXN viability 11µM*, TGFb confirm 16µM*, HepG2 tox-2 -15%, CCL64 TGFb inh inconclusive and COP TGFb inh 34%.
For C=CCn1c(COc2ccccc2F)nnc1SCC(=O)Nc1cc2oc3ccccc3c2cc1OC the results were HepG2 tox-1 -9%, ATXN2 expr inh -15%, TGFb inhibitor inconclusive, CtBP-E1A blk -4, Six1-Eya2 inh -11, ATXN viability inactive, TGFb confirm inconclusive, HepG2 tox-2 -26%, CCL64 TGFb inh inconclusive and COP TGFb inh 15%.
Cc1cccc(/C=C(\c2nc3ccccc3[nH]2)S(=O)(=O)c2ccccc2)c1 was read as HepG2 tox-1 -92%, ATXN2 expr inh inconclusive, TGFb inhibitor 10µM*, CtBP-E1A blk 6, Six1-Eya2 inh -6, ATXN viability inconclusive, TGFb confirm 4.6µM*, HepG2 tox-2 4.6µM*, CCL64 TGFb inh 5.8µM* and COP TGFb inh inconclusive.
COc1ccc(-n2c(=O)c3ccc(C(=O)NCc4ccc(C)cc4)cc3n(Cc3ccc(F)cc3Cl)c2=O)cc1 was read as HepG2 tox-1 -20%, ATXN2 expr inh 13%, TGFb inhibitor -4% and ATXN viability inactive.
Screening Cc1oc2cc(Br)c(O)c(Br)c2c1-c1ccccc1 returned HepG2 tox-1 -66%, ATXN2 expr inh 168%, TGFb inhibitor 10µM*, CtBP-E1A blk 10, Six1-Eya2 inh 24, ATXN viability inactive, TGFb confirm inconclusive, HepG2 tox-2 -17%, CCL64 TGFb inh inconclusive and COP TGFb inh 19%.
For CCOc1ccc(CCN2C(=S)N([C@@H](CC(C)C)CN3CCC[C@@H]3CN3C(=S)NC[C@@H]3Cc3ccccc3)C[C@@H]2Cc2ccc(O)cc2)cc1 the results were HepG2 tox-1 -16%, ATXN2 expr inh -23%, TGFb inhibitor 7.9µM*, CtBP-E1A blk -13, Six1-Eya2 inh -9, ATXN viability inactive, TGFb confirm inconclusive, HepG2 tox-2 inconclusive, CCL64 TGFb inh inconclusive and COP TGFb inh 27%.
For CC(C)CC1C(=O)N(Cc2cn(CC3CCCCC3)nn2)CCS(=O)(=O)N1Cc1ccc(-c2ccc(Cl)c(Cl)c2)cc1 (stereo not drawn) the results were HepG2 tox-1 -19%, ATXN2 expr inh -5%, TGFb inhibitor -28%, CtBP-E1A blk 3, Six1-Eya2 inh 1 and ATXN viability inconclusive.
`COc1ccc(NS(=O)(=O)c2cc(NC(=O)CNC(=O)c3cccc(OC)c3)ccc2C)cc1` gave HepG2 tox-1 7%, ATXN2 expr inh 5%, TGFb inhibitor inconclusive, CtBP-E1A blk 2, Six1-Eya2 inh 6, ATXN viability inactive, TGFb confirm inconclusive, HepG2 tox-2 -8%, CCL64 TGFb inh inconclusive and COP TGFb inh -1%.
CCc1ccc(NC(=O)C2CCCN(S(=O)(=O)c3ccc4c(c3)CC(C)N4C(C)=O)C2)cc1 (stereo not drawn) was read as HepG2 tox-1 -7%, ATXN2 expr inh inconclusive, TGFb inhibitor inconclusive, CtBP-E1A blk -1, Six1-Eya2 inh -4 and ATXN viability inactive.
